Test results reported in PubChem BioAssay AID1347165 (National Center for Advancing Translational Sciences (NCATS), 2019).
Among all 220,000 compounds or so, about 5,700 (2.6%) were called active. Not shown: some 18% with an inconclusive outcome. Calls follow the shape of the dose curve; as a rule, active = well fitted inhibition curve with a large enough effect; inconclusive = small, poorly fitted or top-dose-only effect; inactive = no such curve, though single readings can be large or run the other way. The full list was thinned out, with actives kept by preference.

molecular target: Lysine-specific demethylase 5B (Homo sapiens) (UniProt Q9UGL1); experiment: Primary screen for KDM5B Histone Demethylases FDH-coupled qHTS; conditions: FDH-coupled NADH fluorescence (FDH is formaldehyde dehydrogenase); series mostly up to 57.7 µM; also: nearly all actives have a fitted effect of over 70% in size
How it was run: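 Coupled FDH/NAD⁺ fluorescence readout. KDM5BΔAP 200 nM final; compound titration, 10 min RT preincubation; substrate mix 12.5 µM H3K4me3, 25 µM 2-OG, 50 µM Fe(II), 100 µM ascorbate, 0.25 mM NAD⁺, 0.25 U/mL FDH; ΔRFU over 30 min.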
Potency is read from the fitted curve at half-maximal effect.

Sequence of Lysine-specific demethylase 5B (Homo sapiens) (Q9UGL1 whole entry, looked up): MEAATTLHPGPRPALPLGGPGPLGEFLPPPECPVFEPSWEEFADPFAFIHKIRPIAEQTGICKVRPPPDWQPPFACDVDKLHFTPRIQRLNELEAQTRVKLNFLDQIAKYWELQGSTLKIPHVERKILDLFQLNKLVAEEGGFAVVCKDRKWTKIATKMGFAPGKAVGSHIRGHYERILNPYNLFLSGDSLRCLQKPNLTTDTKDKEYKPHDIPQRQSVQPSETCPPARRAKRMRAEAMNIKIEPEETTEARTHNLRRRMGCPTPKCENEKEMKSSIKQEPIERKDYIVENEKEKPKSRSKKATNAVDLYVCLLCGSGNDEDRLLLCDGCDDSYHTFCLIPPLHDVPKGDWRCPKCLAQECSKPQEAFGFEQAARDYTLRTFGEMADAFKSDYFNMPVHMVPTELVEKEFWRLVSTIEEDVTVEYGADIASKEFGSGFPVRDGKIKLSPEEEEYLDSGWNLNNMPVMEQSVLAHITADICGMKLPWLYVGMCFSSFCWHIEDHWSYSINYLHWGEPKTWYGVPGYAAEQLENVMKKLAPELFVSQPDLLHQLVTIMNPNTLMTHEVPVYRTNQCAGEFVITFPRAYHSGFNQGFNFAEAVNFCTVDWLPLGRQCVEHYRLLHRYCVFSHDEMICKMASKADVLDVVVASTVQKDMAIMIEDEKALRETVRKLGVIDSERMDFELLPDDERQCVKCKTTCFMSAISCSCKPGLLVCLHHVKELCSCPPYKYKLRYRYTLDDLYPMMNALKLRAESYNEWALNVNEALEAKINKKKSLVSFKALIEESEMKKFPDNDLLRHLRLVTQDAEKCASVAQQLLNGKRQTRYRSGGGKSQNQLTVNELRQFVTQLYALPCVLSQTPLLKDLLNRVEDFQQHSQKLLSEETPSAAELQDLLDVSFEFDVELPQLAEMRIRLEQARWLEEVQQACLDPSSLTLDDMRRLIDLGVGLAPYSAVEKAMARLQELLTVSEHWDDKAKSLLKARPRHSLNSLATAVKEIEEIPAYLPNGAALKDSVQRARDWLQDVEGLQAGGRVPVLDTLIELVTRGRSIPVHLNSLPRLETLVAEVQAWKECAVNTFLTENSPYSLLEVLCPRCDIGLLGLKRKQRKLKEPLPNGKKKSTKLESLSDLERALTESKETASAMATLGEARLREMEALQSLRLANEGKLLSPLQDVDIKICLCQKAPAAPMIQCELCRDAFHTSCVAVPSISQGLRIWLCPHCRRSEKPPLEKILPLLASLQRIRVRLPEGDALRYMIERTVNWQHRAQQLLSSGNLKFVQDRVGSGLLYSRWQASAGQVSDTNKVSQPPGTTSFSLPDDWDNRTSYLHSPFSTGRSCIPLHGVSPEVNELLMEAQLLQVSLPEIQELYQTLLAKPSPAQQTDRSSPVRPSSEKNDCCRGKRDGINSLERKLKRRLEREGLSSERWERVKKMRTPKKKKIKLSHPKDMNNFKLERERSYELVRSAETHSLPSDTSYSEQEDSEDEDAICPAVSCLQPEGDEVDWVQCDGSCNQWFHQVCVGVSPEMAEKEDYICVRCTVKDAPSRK

Potency, active:
Fc1ccc(-c2cc(NC3CCCC3)nc3[nH]ccc23)nc1 31.6 µM
Cc1ccccc1CNC(=O)CN1C(=O)C2(CCNCC2)Nc2ccccc21 14.1 µM
Cc1ccnc(N2CC[C@@H]3[C@@H](CCC(=O)N3CCc3ccccn3)C2)n1 22.4 µM
COc1ccccc1-c1nc(C(=O)NCc2cccs2)n2ccncc12 28.2 µM
COc1ccc(OC2CCN(C(C)=O)CC2)c(C(=O)NCCc2ccccc2OC)c1 25.1 µM
O=c1cc(-c2cccnc2)oc2c(-c3cccc(CO)c3)nccc12 35.5 µM
CC(=O)NC1(C)CCN(Cc2cnc(-c3ccc4c(ccn4C)c3)s2)CC1 35.5 µM
COc1cccc(CN2CCc3c(cc(C(=O)NCCN4CCCCC4)n3C)C2)c1 22.4 µM
Cc1nc(CCNc2nccc(-c3cccnc3)n2)nc2c1CCCC2 28.2 µM
CC(C)(CC(=O)O)CC(=O)N[C@H]1CO[C@H]2[C@@H]1OC[C@@H]2Nc1nccc(-c2ccc3c(c2)OCO3)n1 28.2 µM
c1coc(-c2ccnc3nc(C4CC4)nn23)c1 28.2 µM
COc1ccccc1C(=O)N1CCCC2(C1)Nc1cccnc1NC2=NCc1ccccc1 (stereo not drawn) 28.2 µM
Cc1ccc(-c2ccc3nnc(CNC(=O)c4ccncc4)n3n2)cc1C 28.2 µM
COCCc1noc(-c2ccc(NC(C)c3ncccc3C)nc2)n1 (stereo not drawn) 28.2 µM
COc1nc2nc(CC3CC3)n(C)c2cc1-c1cccc(NC(C)=O)c1 35.5 µM
COCCN1Cc2nc(NCc3ccccc3)ccc2OCC1=O 35.5 µM

Potency, inactive:
O=S(=O)(Oc1ccccc1C(=S)N1CCOCC1)c1ccc(Cl)cc1
CN(Cc1cccc2ccccc12)C1CCc2ccccc21 (stereo not drawn)
CC(=O)Nc1ccc(SCC(=O)N(Cc2nc3ccccc3c(=O)[nH]2)CC2CCCO2)cc1 (stereo not drawn)
COc1ccc(C(=O)N[C@H]2C[C@@H]3CC[C@H]2C3)cc1
CC(C)N(C(=O)c1ccc(-c2ccccc2F)cc1)C(C)C
O=C(CSc1nccn1Cc1ccc(F)cc1)NCc1ccccc1
O=C(Nc1ccc2oc(-c3ccc(F)cc3)nc2c1)c1ccc2c(c1)OCCO2
COc1ccccc1CN1CCC(N2CCN(c3ccccc3OC)CC2)CC1
O=C1CCN(C(=O)C2CCN(C(=O)CCCc3ccccc3)CC2)CCCCCCN1
CCNC(=O)c1noc(-c2ccc[nH]c2=O)n1
O=C(Nc1ccc(Cl)cc1)C1CCN(C(=O)c2ncn3c2COC(c2ccc(F)cc2)C3)CC1 (stereo not drawn)
COc1cc(/C=C(\C#N)C(=O)C(C)(C)C)ccc1OCc1c(Cl)cccc1Cl
O=C(Nc1ccc(CC23CC4CC(CC(C4)C2)C3)cc1)c1ccc(Cl)cc1Cl
CC1CCN(c2nc3c(c(=O)n(C)c(=O)n3C)n2CC(=O)c2ccc(Br)cc2)CC1
Cc1cc(C)cc(NC(=O)N(C)Cc2ccccc2)c1
COCC1CN(C(C)=O)CC12CCN(Cc1ccccc1OC)CC2 (stereo not drawn)
CC(C)c1nc(CNC(=O)c2ccc(N(C)C)nc2)no1
COCC(=O)N[C@H]1CO[C@H]2[C@@H]1OC[C@@H]2Nc1nccc(C(C)(C)C)n1
Cc1ccc(NC(=O)c2cn3c4c(ccc(Cl)c4c2=O)OC(C)C3)cc1C (stereo not drawn)
Cc1cc(C)cc(C(=O)NCCC(=O)N2CCCC2)c1
Cc1ccc(-n2nnnc2CNC(=O)c2ccccc2C)cc1C
Cn1cnnc1-c1cccc(NC(=O)c2ccc3c(c2)OCO3)c1
Cc1cccc(N2C(=O)c3ccc(C(=O)Nc4cccc(C(=O)O)c4)cc3C2=O)c1
CN(Cc1ccc(F)cc1)C(=O)Cn1nc(C(=O)O)c2ccccc2c1=O
O=C(CSc1nc2ccccc2nc1N1CCCC1)N1CCN(c2ccccc2)CC1
Cc1cc(=O)oc2c(C)c(OC(=O)CN3C(=O)NC4(CCCC4)C3=O)ccc12
Cc1nc(CCNS(=O)(=O)c2cccnc2)no1
CCCN1C(=O)Cc2cc(C(=O)NC3CC3)ccc21
Cc1nnc(-c2cc(-c3ccccc3)ccn2)n1CCc1ccccc1
Cc1ccsc1-c1[nH]nc2ncc(-c3ccccc3O)nc12
N#CCCN1CCN(C(=O)c2cn3ccnc(-c4ccccc4)c3n2)CC1
CCOc1ccccc1NC(=O)Cc1c(C)[nH]n(-c2nc(-c3ccccc3)cs2)c1=O
CN1CCc2c([nH]c3ccccc23)C12CCN(C(=O)c1nccc3ccccc13)CC2
CCn1c2c(c(=O)n1Cc1ccccc1)CCN(C(=O)Cc1ccc3c(c1)OCO3)C2
O=S(=O)(NCCc1cn2ccccc2n1)c1cc(Cl)ccc1Cl
CCCOc1ccc2ccccc2c1CN(C)C(=O)c1n[nH]c(=O)c2ccccc12
Cc1nn2c(c1-c1ccccc1Oc1ccccc1)N(C(=O)C(C)C)CCC2
COc1ccc2nc(NC(=O)Nc3ccc(C)cc3)sc2c1
O=C(NCCc1ccc(Cl)cc1)c1ccc2nc(CCc3ccccc3)oc2c1
COc1ccc(-c2noc3ncnc(N4CCC(C(=O)NCCN5CCCCC5)CC4)c23)cc1
CCCCCCCCCCS(=O)(=O)CCSC(=N)N
CC(=O)N1CCC(Cc2ccc(C(=O)NC3CC3)cc2)CC1
COc1cc(C(=O)N2CCC(c3ccncc3)CC2)cc(OC)c1OC
CCCS(=O)(=O)N1CCC2(CC1)C(OC)C(=O)N2CC1CC1 (stereo not drawn)
Cc1ccc(C(=O)C(C)Sc2nnc3ccccn23)cc1 (stereo not drawn)
O=C(Cc1ccc(F)cc1)N1CCCC(c2nn(-c3ccc(Cl)cc3)c(=O)[nH]2)C1 (stereo not drawn)
NC(=O)CN1CCC(NC(=O)c2cccc(F)c2)CC1
CCCS(=O)(=O)N1CCC(Cc2nc(-c3cccnc3)n[nH]2)C1 (stereo not drawn)
CC(Oc1ccc(Cl)cc1)c1nc(-c2ccc(Cl)cc2)no1 (stereo not drawn)
COCCNC(=O)C1CCN(S(=O)(=O)c2ccc3c(ccn3C)c2)CC1
O=C(Nc1ccccc1)O[C@@H]1CO[C@H]2[C@@H]1OC[C@@H]2NS(=O)(=O)c1cccc2cccnc12
Cc1ccc(C(=O)NC2CCSC2=O)cc1C (stereo not drawn)
